Data reported in PubChem BioAssay (NCATS).
Results filed as inconclusive are left out. Entries that show only a call come without a potency. Activity calls are given as the source filed them. Calls come from the whole dose curve; as a rule, active = well fitted curve in the direction sought with a large enough effect; inconclusive = small, poorly fitted or top-dose-only effect, or another doubt; inactive = no such curve, though single readings can be large; an effect the other way counts as inactive or inconclusive.

Columns and labels:
[1] = target: Aldehyde dehydrogenase, mitochondrial (Homo sapiens) (UniProt P05091); assay: qHTS for Inhibitors of the Aldehyde Dehydrogenase Family (ALDH2) Primary screen (AID 2061308); details: ALDH2 enzyme inhibition qHTS, 1536-well; series mostly up to 56 µM; note: nearly all actives have a fitted effect of over 55% in size
[2] = target: Retinaldehyde dehydrogenase 3 (Homo sapiens) (UniProt P47895); assay: qHTS for Inhibitors of the Aldehyde Dehydrogenase Family (ALDH1A3) Primary screen (AID 2061315); details: ALDH inhibition qHTS; series mostly up to 56 µM

| Compound | Potency [1] | Potency [2] |
| --- | --- | --- |
| COc1ccccc1CNc1ccc(S(=O)(=O)Nc2nccs2)cc1 | inactive | inactive |
| Cc1noc(C)c1-c1ccc2ncnc(NCc3ccccc3F)c2c1 | inactive | inactive |
| COc1ccc(C2c3c(ncn(CCc4ccccc4)c3=N)Oc3ccc4ccccc4c32)cc1OC (stereo not drawn) | inactive | inactive |
| COc1cccc(CNc2ccc(S(=O)(=O)Nc3nccs3)cc2)c1 | inactive | inactive |
| COc1cc(-c2nc(Nc3ccc(F)c(F)c3)c3ccccc3n2)c(F)cn1 | inactive | inactive |
| Cc1ccc(NS(=O)(=O)c2cc3c(cc2Br)NC(=O)CO3)cc1C | inactive | inactive |
| CNc1nccc(-c2cccc3ccccc23)n1 | inactive | inactive |
| CC(C)(C)OC(=O)NCC(=O)NNC(=O)C(C(=O)OCc1ccccc1)c1ccccc1 (stereo not drawn) | inactive | inactive |
| Cc1cc(C)nc(NC(=S)N2CCN(c3ccc4ncccc4c3[N+](=O)[O-])CC2)c1 | inactive | inactive |
| COc1ccc(C2Nc3ccccc3C(=O)N2Cc2cccc(Cl)c2)cc1COc1ccc(NC(C)=O)cc1 (stereo not drawn) | inactive | inactive |
| CNc1oc(-c2cccc3cnccc23)nc1C#N | inactive | inactive |
| Cc1ccc(CNc2ncnc3ccc(-c4ccc5c(c4)OCO5)cc23)o1 | inactive | inactive |
| CC(C)(C)OC(=O)CC(=O)NNC(=O)c1nc2ccccc2[nH]1 | inactive | inactive |
| N=c1c2c(ncn1-c1ccccc1)Oc1ccc3ccccc3c1C2c1ccc2c(c1)OCO2 (stereo not drawn) | inactive | inactive |
| Cc1c(P(=S)(c2ccccc2)c2ccccc2)[n+]2ccccc2n1CC(=O)c1ccccc1 | inactive | inactive |
| COc1ccc(C2=Nn3c(nnc3-c3cccc(OC)c3OC)SC2)cc1OC | inactive | inactive |
| CCCn1ncc(CN2CCCC(C(=O)c3cccc(OC(C)C)c3)C2)c1C (stereo not drawn) | inactive | inactive |
| Cc1nc(NCc2ccccc2)c2nc(-c3ccccc3)n(C(C)CN(C)C)c2n1 (stereo not drawn) | inactive | inactive |
| COc1cc(O)c(C(CC(=O)N2CCC(Cc3ccccc3)CC2)c2ccc(C)cc2)c(OC)c1 (stereo not drawn) | inactive | inactive |
| NC(=O)C1CCN(c2nc(-c3cccc(F)c3)cs2)CC1 | inactive | inactive |
| N/C(=N\c1nnc(-c2ccncc2)s1)Nc1ccc(F)c(C(F)(F)F)c1 | inactive | inactive |
| FC(F)(F)c1ccccc1-c1nc(NCc2ccc3c(c2)OCO3)c2ccccc2n1 | inactive | inactive |
| CC(C)c1ccccc1-c1nc(NCc2ccc(-c3cccnc3)cc2)c2cccn2n1 | inactive | inactive |

| Compound | Potency [1] | Potency [2] |
| --- | --- | --- |
| CC(C)c1cccc(C(C)C)c1NC(=O)Nc1ccc(Sc2ccc([N+](=O)[O-])cc2)cc1 | inactive | inactive |
| CCOC(=O)C1CCN(C(=O)C(C)(C)NC(=O)Nc2ccc3ccccc3c2)CC1 | inactive | inactive |
| COc1cccc2nc3sc(Nc4ccc5c(c4)CCC5)nn3c(=O)c12 | inactive | inactive |
| Cc1cc(-c2nnc3n2CCCCCCC3)c(C)n1-c1ccccc1 | inactive | inactive |
| N#Cc1c(-c2cccc(C(F)(F)F)c2)no[n+]1[O-] | inactive | inactive |
| O=S(=O)(Nc1ccccc1)c1ccc(O)c2ncccc12 | inactive | inactive |
| CCOc1ccc(CCNC(=O)c2csc(Br)n2)cc1OCC | inactive | inactive |
| FC(F)(F)c1ccccc1-c1nc(NCc2ccc(-c3ccncc3)cc2)c2ccccc2n1 | inactive | inactive |
| S=c1[nH]c2ccccc2n1CCc1ccccc1 | inactive | inactive |
| Cc1cc(C)nc(NC(=S)N2CCN(c3cnc4nccn4c3)CC2)c1 | inactive | inactive |
| O=C1CCCC2=C1C(c1[nH]ncc1Cl)N=C(Nc1nccs1)N2 (stereo not drawn) | inactive | inactive |
| CN(C)c1ccc(CNc2nc(-c3ccccc3C(F)(F)F)nc3ccccc23)cc1 | inactive | inactive |
| COc1ccc(/C=C2/C(=O)Nc3ccccc32)cc1O | inactive | inactive |
| Fc1cccc(CNc2ncnc3ccc(-c4cccc(Cl)c4)cc23)c1 | inactive | inactive |
| CNc1nnc(-c2cccc3ccccc23)s1 | inactive | inactive |
| COc1ccc(S(=O)(=O)Nc2c(C)cc(C)cc2C)cc1 | inactive | inactive |
| COc1ccccc1NC(=O)c1ccc2ccccc2c1 | inactive | inactive |
| O=S(=O)(c1ccc2c(c1)OCCO2)N1CCN(S(=O)(=O)c2cccc(Cl)c2F)CC1 | inactive | inactive |
| CCN1CCN(c2cc(-c3ccc(F)cc3)c3c(n2)CCCCCC3)CC1 | inactive | inactive |
| C[C@H]1CC[C@@]2(OC1)O[C@H]1CC3C4CC[C@H]5C[C@@H](O)CC[C@]5(C)C4=CC(=O)[C@]3(C)[C@H]1[C@@H]2C (stereo partly drawn) | inactive | inactive |
| O=S(=O)(Nc1cnc2ccccc2c1)c1ccc(NCc2ccc(Br)cc2O)cc1 | inactive | inactive |
| CCCn1c(C)nc2c(N(CCOC)CCOC)nc(C)nc21 | inactive | inactive |
| COc1ccc2c(c1)CN(C(=O)CCN1CCC(Cc3ccccc3)CC1)CCS2 | inactive | inactive |

| Compound | Potency [1] | Potency [2] |
| --- | --- | --- |
| COc1ccc2c(c1)C=C1Cn3c-2c(C2CCCCC2)c2ccc(cc23)C(=O)NS(=O)(=O)N(C)CCOCCN(C)C1=O | inactive | inactive |
| CC(=O)Nc1sc2c(c1-c1ccc(Cl)cc1)CCNC2 | inactive | inactive |
| Cc1cc(C)nc(NC(=S)N2CCN(c3ccc(C(F)(F)F)cn3)CC2)c1 | inactive | inactive |
| COc1ccc(-c2nnc3n2N=C(c2c(OC)cccc2OC)CS3)cc1 | inactive | inactive |
| Cc1cc(C)n2ncc(C(=O)Nc3ccc(C)c(C)c3)c2n1 | inactive | inactive |
| COc1ccc(-c2csc(NC(=O)c3ccccc3NS(=O)(=O)c3ccc(C)cc3)n2)cc1 | inactive | inactive |
| COc1ccccc1-c1nnc(SCC#CCOC(=O)c2ccc(F)cc2)o1 | inactive | inactive |
| CN(Cc1ccco1)c1ncnc2ccc(-c3cccc(Cl)c3)cc12 | inactive | inactive |
| Cc1cc(N[S+](=O)([O-])c2ccc(NC(=O)Cc3ccccc3Cl)cc2)no1 | inactive | inactive |
| Cc1ccc(S(=O)(=O)n2cc(C(=O)Nc3ccc(-c4ccccc4)cc3)c3ccccc32)cc1 | inactive | inactive |
| FC(F)(F)c1ccccc1-c1nc(NCC#Cc2cccnc2)c2ccccc2n1 | inactive | inactive |
| O=C(Nc1ncc(Cc2cccc(C(F)(F)F)c2)s1)c1ccc(-c2cccc([N+](=O)[O-])c2)o1 | inactive | inactive |
| Cc1cc(C)nc(NC(=S)N2CCN(c3cccc(OC(F)F)c3)CC2)c1 | inactive | inactive |
| Cc1ccc(S(=O)(=O)Nc2cc3c(cc2C(=O)Nc2nc(-c4ccccc4)cs2)OCO3)cc1 | inactive | inactive |
| Cc1ccc(-c2ccc(=O)n(CC(=O)NCCCc3ccccn3)n2)cc1 | inactive | inactive |
| Cc1cc(-c2ccccc2)nc2c(C(=O)Nc3ccc(Cl)c(Cl)c3)cnn12 | inactive | inactive |
| O=c1cc(CN2CCCN(c3ccc(C(F)(F)F)cn3)CC2)nc2ccccn12 | inactive | inactive |
| Cc1cccc(-n2cnc3cc(C(=O)N4CCCC4)ccc32)c1 | inactive | inactive |
| CC(=O)Nc1sc2c(c1-c1ccccc1)CCNC2 | inactive | inactive |
| O=C(Nc1ccc(Br)c(Br)c1)Nc1cccc(-c2ccncc2)n1 | inactive | inactive |
| CCC(=O)NC(c1cc(Cl)c2cccnc2c1O)C(C)C (stereo not drawn) | inactive | inactive |
| Cc1cc(N[S+](=O)([O-])c2ccc(NC(=O)Cc3ccc4c(c3)CCO4)cc2)no1 | inactive | inactive |
| Brc1sc2c(c1-c1nc3ccccc3s1)CCNC2 | inactive | inactive |

| Compound | Potency [1] | Potency [2] |
| --- | --- | --- |
| COc1ccc(-c2nc3ccccc3c(=O)n2Cc2ccccc2)cc1COc1ccc(NC(C)=O)cc1 | inactive | inactive |
| COc1ccc(C2=Nn3c(nnc3-c3ccccc3OC)SC2)cc1OCC1CC1 | inactive | inactive |
| COc1ccccc1-c1ncc(C)c(NCc2ccc(-c3cccnc3)cc2)n1 | inactive | inactive |
| O=C(Cn1nc(-c2ccc(C(F)(F)F)cc2)ccc1=O)NCCc1ccccc1 | inactive | inactive |
| CCN1CCN(C(=O)CCN(CC(C)C)c2nc(-c3cccs3)nc3ccccc23)CC1 | inactive | inactive |
| COc1ccc(C2C3=C(N=CN(CCN4CCOCC4)C3N)Oc3ccccc32)cc1OC (stereo not drawn) | inactive | inactive |
| NC(=O)c1ccc(-c2noc(-c3cccc(Cl)c3)n2)cc1 | inactive | inactive |
| O=C(CNC(=O)C1CCCCCC1)OC(C(=O)Nc1cc(C(F)(F)F)ccc1Cl)c1ccccc1 (stereo not drawn) | inactive | inactive |
| Fc1ccccc1-c1nc(-c2ccc(-c3nn[nH]n3)cc2)no1 | inactive | inactive |
| COc1cc(O)c(C(CC(=O)N2CCCCC2)c2ccc(C)cc2)c(OC)c1 (stereo not drawn) | inactive | inactive |
| Cc1ccc(NS(=O)(=O)c2cc3c(cc2Cl)NC(=O)CO3)cc1Cl | inactive | inactive |
| CN1CCC(c2cn(C)c3ccc(OS(=O)(=O)c4c(F)cccc4F)cc23)CC1 | inactive | inactive |
| Nc1ccc(-c2nnc(NC(=O)Nc3ccc(Cl)c(Cl)c3)s2)cc1 | inactive | inactive |
| COc1cccc(-c2ccc3ncnc(NCc4cc(C)cs4)c3c2)c1 | inactive | inactive |
| CC(C)C1CCC(C(=O)Nc2ccc(S(=O)(=O)Nc3nccs3)cc2)CC1 (stereo not drawn) | inactive | inactive |
| COC(=O)c1ccc(NC(=O)c2nc3ccccc3n(C)c2=O)cc1 | inactive | inactive |
| CC(C)(C)OC(=O)NCCOCCOCCOc1ccc(-c2no[n+]([O-])c2C#N)cc1 | inactive | inactive |
| Cc1ccc(Cl)cc1NS(=O)(=O)c1cc2c(cc1Cl)CCC(=O)N2 | inactive | inactive |
| FC(F)(F)c1ccccc1-c1nccc(NCc2ccc(-c3cccnc3)cc2)n1 | inactive | inactive |
| CC(C)c1ccccc1-c1ncc(N(C)C)c(NCc2ccc(-c3cccnc3)cc2)n1 | inactive | inactive |
